Experimental findings from PubChem BioAssay (NCI) are described below.

The nature of test [1]: NCI Yeast Anticancer Drug Screen. Data for the rad50 strain (AID 155).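 Further: 0% = growth of vehicle-only cultures of the same strain.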 The conditions noted are these: S. cerevisiae rad50 strain growth inhibition; at 50.0 µM; hits give high values. A digest of the protocol: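 Yeast carrying a defined DNA repair defect were exposed to test compounds, and growth was compared with vehicle-treated controls to give percent inhibition.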
The nature of test [2]: NCI Yeast Anticancer Drug Screen. Data for the mec2-1 strain (AID 157). The conditions noted are these: S. cerevisiae mec2-1 strain, at 50.0 µM, hits give high values. A digest of the protocol:
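Each compound was tested on mec2-1 yeast, a strain altered in DNA damage repair or cell cycle control. Growth inhibition is reported relative to vehicle.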

Test [3] in a line: NCI Yeast Anticancer Drug Screen. Data for the sgs1 mgt1 strain (AID 161).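 Further: 0% = growth of cultures given vehicle only.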 The conditions noted are these: S. cerevisiae sgs1 mgt1 strain, at 50.0 µM, hits give high values. The method in brief: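 Test agents were incubated with a DNA-repair-mutant yeast strain. Growth was then read and compared against vehicle-treated controls.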
The nature of test [4]: NCI Yeast Anticancer Drug Screen. Data for the cln2 rad14 strain (AID 165).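 Further: 0% = growth equal to vehicle treated cultures.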 Conditions: S. cerevisiae cln2 rad14 strain, at 50.0 µM, hits give high values. A digest of the protocol: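 Test compounds were added to cln2 rad14 yeast cultures; inhibition of growth was then determined by comparison with vehicle treatment.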
A short description of test [5]: NCI Yeast Anticancer Drug Screen. Data for the bub3 strain (AID 167). Conditions: S. cerevisiae bub3 mutant strain, at 50.0 µM, hits give high values. The method in brief:
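Compounds were applied to a genetically altered yeast strain carrying a cell-cycle control defect. Growth inhibition was scored against vehicle-treated controls.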

Test [6] in a line: NCI Yeast Anticancer Drug Screen. Data for the mlh1 rad18 strain (AID 175). The conditions noted are these: S. cerevisiae mlh1 rad18 strain growth inhibition; at 50.0 µM; hits give high values. A digest of the protocol:
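Inhibition values reflect reduced growth of mutant yeast versus vehicle-treated controls following compound exposure; the mutations affect DNA damage repair.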

Compounds without any hit were thinned out: in the full panel of roughly 79,000, 15% have a hit. Values without a mark were called inactive. Activity calls are given as the source filed them. No stated cut-off is given here; in the data, active means growth inhibition above about 70%; inactive means the rest.

Turning to `Cc1ccc(C(=O)OC(C)C)cc1N=NN(C)C`, the growth inhibition in test [1] is 32.4%; in test [2], -11.4%; in test [3], 11.1%; in test [4], 27.1%; in test [5] it was 6.45%; in test [6], -15.9%.

With `CC(C)[C@@H]1CC[C@@H](C)C[C@H]1OC(=O)/C=C1\C(C(=O)O[C@@H]2C[C@H](C)CC[C@H]2C(C)C)[C@H]2C=C[C@@H]1O2` (stereo not given in full), the growth inhibition in test [1] is -6.15%; in test [2], -13.6%; in test [3] it was -9.35%; in test [4], -25.1%; in test [5], -27.1%; in test [6], 6.5%.

Regarding `C/C(=N\NC(=O)c1cc(C)nc2ccc(Br)cc12)c1ccccc1O`, the growth inhibition in test [1] is 71.1% (active); in test [2] it was 63%; in test [3] it was 79.8% (active); in test [4] it was 48.3%; in test [5], 7.3%; in test [6], 72.5% (active).

Take `CN1CCN(C(=S)N(C(=O)c2ccc(Cl)cc2)c2ccccc2)CC1`: the growth inhibition in test [1] is -49.2%; in test [2] it was -36.5%; in test [3] it was -20.6%; in test [4], -6.8%; in test [5] it was 4.65%; in test [6] it was -7.25%.

As for `CCCCCCCC/C=C\CCCCCCCC(=O)NCCN(CCN)C(=O)CCCCCCC/C=C\CCCCCCCC`, the growth inhibition was -20.9% in test [1]; -18.4% in test [2]; -16.8% in test [3]; -20.6% in test [4]; -41.9% in test [5]; -23.8% in test [6].

Regarding `OC(c1ccncc1)(c1ccc(Cl)cc1)c1cccs1` (stereo not given), the growth inhibition was 6.35% in test [1]; 11.2% in test [2]; 6.95% in test [3]; -5.2% in test [4]; 21.4% in test [5]; 7.7% in test [6].

As to `Cc1c2c(C#N)nccc2c(C)c2c1c1ccccc1n2Cc1ccccc1`, the growth inhibition in test [1] is 33.5%; in test [2], 14.1%; in test [3] it was -8.3%; in test [4], 20.9%; in test [5] it was -28.7%; in test [6], -45.6%.

Take `CNC(=O)c1cc(OC)ccc1O`: the growth inhibition is -25.9% in test [1]; -9.7% in test [2]; -4.3% in test [3]; -32.3% in test [4]; -3.6% in test [5]; 12.4% in test [6].

Turning to `CC(C)CCCC(C)C1CCC2C3C(=O)C=C4C=CCCC4(C)C3CCC12C` (stereo not given), the growth inhibition in test [1] is 5.95%; in test [2], 11.2%; in test [3], 34.1%; in test [4] it was 9.55%; in test [5], 5.9%; in test [6], 10.5%.

Take `O=c1/c(=C\c2ccccc2Cl)sc2n1CCN=2`: the growth inhibition in test [1] is 22.2%; in test [2] it was 5.8%; in test [3], 4.9%; in test [4], 15.4%; in test [5] it was 11.3%; in test [6] it was 24.9%.

Turning to `COc1ccc([N+](=O)[O-])c2c(C)cc(=O)[nH]c12`, the growth inhibition was 32.1% in test [1]; 19.4% in test [2]; 21.9% in test [3]; -9.5% in test [4]; -23.6% in test [5]; 35.7% in test [6].

For `CC(=O)Oc1c(C(C)C)cccc1C(C)(C)C`, the growth inhibition was -10.8% in test [1]; -9.95% in test [2]; -1.1% in test [3]; -14.1% in test [4]; -34.1% in test [5]; -13.5% in test [6].

`COC(=O)CCC(=O)CC(=O)C1=NS(=O)(=O)c2nc(S(N)(=O)=O)c(Cl)cc2N1`: the growth inhibition in test [1] was -5.3%; in test [2] it was 6.7%; in test [3], -14.8%; in test [4], -24.6%; in test [5], -16.1%; in test [6], -1.35%.

Consider `CC(=O)N1c2ccccc2C2(C)CCCC(O)C12O` (stereo not given), for which the growth inhibition is 8.05% in test [1]; 6.05% in test [2]; -3.9% in test [3]; 1.9% in test [4]; 6.5% in test [5]; -23.9% in test [6].

With `c1ccc(-c2cc[n+]3c4c2ccc2c(-c5ccccc5)cc[n+](c24)CC3)cc1`, the growth inhibition in test [1] was 78.5% (active); in test [2], 51.5%; in test [3], 89.6% (active); in test [4] it was 73.8% (active); in test [5] it was 25.8%; in test [6] it was 87.2% (active).

`O=C(Cn1c(=O)oc2ccc(C(=O)c3ccc(F)cc3)cc21)c1ccccc1`: the growth inhibition was -21.4% in test [1]; -24.5% in test [2]; -6.25% in test [3]; -27.9% in test [4]; -0.2% in test [5]; -26.9% in test [6].

`CC(=O)Nc1cc2c(cc1Br)Cc1cc(Br)ccc1-2`: the growth inhibition in test [1] is -4.15%; in test [2] it was -4.1%; in test [3] it was -8.2%; in test [4], -4.5%; in test [5] it was 1.1%; in test [6], -14.2%.

Consider `CS(=O)(=O)Nc1ccccc1-c1nc2ccccc2c(=O)o1`, for which the growth inhibition in test [1] was 26.6%; in test [2], 30.7%; in test [3], 27.2%; in test [4] it was 14.3%; in test [5] it was 33.2%; in test [6], 27.7%.

With `CCOC(=O)c1[nH]c(C)c(C(=O)OC(C)(C)C)c1C`, the growth inhibition in test [1] was 4.55%; in test [2], 14.8%; in test [3], 0.35%; in test [4], 10.4%; in test [5] it was -4.65%; in test [6] it was 0.45%.

On to `CN(C)CCNC1=CC(=O)c2nc3ccccc3c3ccnc1c23`, for which the growth inhibition in test [1] is 37%; in test [2] it was 14.2%; in test [3], 26.8%; in test [4], 27.9%; in test [5], 33.6%; in test [6], 27.4%.
